D3 antag = antagonists of human D3 dopamine receptor; D3R cells, DiscoveRx beta-arrestin luminescence, antagonist mode; active compounds read low; AID 652054; hit rate 2.5% among 360,000; max response, negative = inhibition, %; in the data active = max response below about -50%; inconclusive = no clear call, values can overlap the other calls; note: % is set by controls: 0 for no effect and ±100 for the full control effect
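Cells plated overnight at 1500 cells/well, then exposed to library compounds with dopamine controls for 90 minutes at 37 degrees C. DiscoveRx reagent added for 30–60 minutes at room temperature; luminescence read, quantitative HTS format.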
MBNL1 CUG block = inhibitors of human MBNL1 binding to CUG repeat RNA; TR-FRET MBNL1-His/biotin-(CUG)12 binding, 665/545 ratio; Potency, µM (titrated, usually from 57.5 µM), for inactives: at the top dose activity change, negative = inhibition, usual class: inhibitors; hit rate 0.036% among 280,000; active = well fitted inhibition curve with a large enough effect in the signal ratio, with a control signal flat, not every such curve was filed as active; inconclusive = small, poorly fitted or top-dose-only effect, or effect the other way, or a change in a side signal; inactive = no such curve, though single readings can be large or run the other way; the % refers to the signal ratio; note: potency is the fitted concentration of half-maximal effect; % is set by controls: 0 for no effect and ±100 for the full control effect
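TR-FRET readout: Ex 340 nm, 665/545 nm emission ratio, normalized to buffer-only (basal) and MBNL1-(CUG)12 controls. Complex of MBNL1-His with Biotin-(CUG)12, compounds 92 nM–58 uM, incubated 60 min at room temperature.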
DRD3 agonist = D3 dopamine receptor (human) agonism | D3R DiscoveRx beta-arrestin cells, luminescence, 90 min | max activation, % | hit rate 0.58% among 410,000 | AID 652048; in the data active = max activation above about 30%; note: 0% is about no effect
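Cells at 1500/well, incubated overnight, then treated with pinned compounds (dopamine as control) for 90 min at 37 degrees C. DiscoveRx reagent added for 30 - 60 minutes at room temperature; luminescence read.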
PTHR1 agonist = PTHR1 (human) receptor agonism | AID 743266 | Potency, µM (titrated, usually from 115 µM), for the others: at the top dose activation, hits mostly activators | hit rate 0.075% among 410,000 | Q03431 | HEK293 GP2 PTHR1 cells, GloSensor cAMP luminescence, 1 h; note: potency is the fitted concentration of half-maximal effect; nearly all actives have a fitted effect of over 55% in size
Target sequence (Q03431 whole entry, looked up): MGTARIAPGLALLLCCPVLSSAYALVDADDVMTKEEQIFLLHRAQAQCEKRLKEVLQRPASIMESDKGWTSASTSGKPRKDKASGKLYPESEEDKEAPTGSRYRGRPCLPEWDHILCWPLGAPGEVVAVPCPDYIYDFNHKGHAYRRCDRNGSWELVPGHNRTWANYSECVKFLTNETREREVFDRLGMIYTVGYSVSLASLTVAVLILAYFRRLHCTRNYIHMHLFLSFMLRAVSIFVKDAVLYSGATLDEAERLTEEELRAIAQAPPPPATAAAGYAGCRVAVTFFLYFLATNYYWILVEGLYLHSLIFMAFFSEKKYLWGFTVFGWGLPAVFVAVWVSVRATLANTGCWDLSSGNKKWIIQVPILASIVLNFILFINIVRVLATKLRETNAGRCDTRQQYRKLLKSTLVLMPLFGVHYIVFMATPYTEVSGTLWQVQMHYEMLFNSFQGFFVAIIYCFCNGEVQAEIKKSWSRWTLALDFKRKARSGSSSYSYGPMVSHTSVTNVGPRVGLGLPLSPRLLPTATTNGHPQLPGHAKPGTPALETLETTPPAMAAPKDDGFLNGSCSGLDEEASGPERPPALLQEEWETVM
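HEK-293-derived GP2 cells expressing PTHR1 and a GloSensor cAMP reporter, 3,000/well, plated overnight, given luciferin plus IBMX (each 0.5 mM as added) for 1 h at 37 °C, then compound for 1 h at 37 °C. Luminescence was read after 15 min at room temperature.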
CBFb-RUNX1 inh = blocks binding between human CBF-beta and RUNX1; 230,000 tested, under 10 active; AlphaScreen CBFb-His/RUNX1-biotin binding, biochemical; Potency, µM (series often up to 59.8 µM), without a hit: top-dose activity, negative = inhibition, hits mostly inhibitors; AID 1477; Q01196+Q13951; note: % of control where 0% means no effect
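AlphaScreen binding: CBFb-His and RUNX1-biotin (30 nM each) preincubated 20 min, compound added for 15 min, then nickel and streptavidin beads for 90 min, all at room temperature. Disruption of the interaction by any mechanism counts as activity.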
Integrin act MD = activators of alpha7 integrin expression for muscular dystrophy | alpha7betagal myoblasts, beta-gal FDG fluorescence, 48 h | Potency, µM (series often up to 38.3 µM), without a hit: top-dose activation, most hits filed as activators | hit rate 0.064% among 350,000 | AID 624291;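 note: potency is the fitted concentration of half-maximal effect; 100% = response of the positive control SU9516; nearly all actives have a fitted effect of over 60% in size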
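alpha7betagal+/- myoblasts (passage 13, 250/well) treated 48 h at 37C with compounds at 1:260 dilution of DMSO stock. Lysed, then beta-galactosidase activity read as FDG fluorescence (ex 480/em 540) after 30 min, with pre-read for autofluorescence.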
* hit, by the source's call; i = inactive; ? = inconclusive; . = no result shown; [ ] = dose if it differs, or a comment. A selection: hits, their analogues and other compounds. The true share with any hit is near 2.8%. Unless noted, calls come from the whole dose curve; as a rule, active = well fitted curve in the direction sought with a large enough effect; inconclusive = small, poorly fitted or top-dose-only effect, or another doubt; inactive = no such curve, though single readings can be large; an effect the other way counts as inactive or inconclusive.

SMILES	D3 antag	MBNL1 CUG block	DRD3 agonist	PTHR1 agonist	CBFb-RUNX1 inh	Integrin act MD
O=C(Nc1ccccc1C(=O)O)c1ccc(Br)c(S(=O)(=O)NCc2ccccc2)c1	78.9	-2.5%	38.9*	-18.7%	-0.7%	-67.1%
CC(=O)Nc1ccc(-n2c(=O)c3ccccc3c3ccccc3c2=O)cc1	-88.2*	5.9%	-13.3	-47.1%	6.7%	-10.1%
CC1CC(C)CN(CCOCCSc2ccccc2)C1 (stereo not drawn)	-73.3*	2.8%	-10.5	i	-16.6%	-45.1%
O=C(c1ccco1)N1CCN(C2CN(C3CCCC3)S(=O)(=O)C2)CC1 (stereo not drawn)	18.5	.	4.9	-18.2%	.	.
NC(=S)c1cc2ccc(O)cc2oc1=O	-68.3*	?	-25.1	-4.2%	2.4%	26.7%
Cc1cc(OCc2ccccc2)ccc1/C(O)=C1/C(=O)C(=O)N(Cc2cccnc2)C1c1ccncc1 (stereo not drawn)	6.9	.	-2.1	i	7.5%	2.1%
Cc1nc(NCCc2ccc(F)cc2)c2nnn(Cc3ccccc3)c2n1	0.3	3.6%	4.6	-4.7%	.	-2.2%
Fc1ccc(-n2nnnc2-c2cnc(-c3cccs3)nc2C(F)(F)F)cc1	0.0	14.1%	44.5*	-5.3%[57.5 µM]	3.7%	-55.4%
CCOC(=O)Cc1csc(NC(=S)NC(=O)c2ccc(F)cc2)n1	5.8	2.0%	7.0	i	4.1%	23.6%
Cc1cccc(OCCN2CCOCC2)c1C	-5.3	-9.9%	54.2*	i	.	-15.7%
O=C(NC1CCCc2c1cnn2-c1ccccc1F)c1ccncc1 (stereo not drawn)	20.0	.	11.2	-39.1%	.	-20.0%
O=C(CN1CCCCC1)Nc1ccc(S(=O)(=O)NC2CCCCC2)cc1	-50.6*	-4.2%	-8.5	i	0.4%	-30.5%
Cc1[nH]n(C(N)=S)c(=O)c1N=Nc1ccc(S(=O)(=O)N2CCCC2)cc1	-78.1*	?	5.1	-33.6%	-7.1%	-0.8%
COc1cccc(NC(=O)C(OC(=O)/C=C/c2ccc3c(c2)OCO3)c2ccccc2)c1 (stereo not drawn)	-55.3*	5.2%	-4.3	-20.4%	2.9%	2.1%
Cc1cc2c(C)nc(N/N=C/c3ccc([N+](=O)[O-])cc3)nc2o1	-4.8	?	3.3	i	-29.9%	?
COc1ccc(NC(=O)CN2C(=O)CCc3cc(S(=O)(=O)N4CCOCC4)ccc32)c(OC)c1	.	.	-0.8	i	.	.
COc1ccc(CCNC(=O)C2CC(=O)N(c3ccc(Br)cc3)C2)cc1OC (stereo not drawn)	-2.9	-7.0%	-1.2	-3.1%	3.3%	?
C=C1C(=O)[C@]23C[C@H]1CC[C@H]2[C@]1(C)[C@@H](OC(C)=O)CC[C@@](C)(C(=O)OC)[C@H]1C[C@@H]3OC(C)=O	-107.3*	.	-6.5	-9.1%	.	.
N#C/C(=C/c1ccc(O)c(O)c1)C(=O)NCc1ccc(Cl)cc1	-50.3*	?	-9.6	i	.	0.0%
OC1c2cc(Cl)ccc2-c2c(Cl)cc(Cl)cc21 (stereo not drawn)	8.1	.	2.8	-0.5%	.	-18.2%
COc1ccc(CCC(=O)N2CCN(C3CCCCC3)CC2)cc1	12.8	-2.0%	18.5	-18.9%	7.2%	-5.3%
COc1ccc(CSc2nc3ccncc3n2CC(=O)Nc2ccc(C)c(F)c2)cc1	.	.	-9.9	i	.	.
Cc1cc(C)nc(SCCS(=O)(=O)Cc2ccccc2)n1	23.5	0.0%	1.1	-9.6%	1.9%	-9.1%
Cc1ccc(C(=O)NC(=S)Nc2cccc(NC(=O)c3ccccc3)c2)cc1[N+](=O)[O-]	-67.5*	.	-8.2	-20.9%	-1.2%	0.0%
Oc1ccc(C[C@H]2CN([C@@H](Cc3ccccc3)CN3CCCC3CN3C(=S)NC[C@@H]3Cc3ccccc3)C(=S)N2CCc2ccccc2)cc1 (stereo partly drawn)	5.2	.	0.4	-22.2%	.	.
SMILES	D3 antag	MBNL1 CUG block	DRD3 agonist	PTHR1 agonist	CBFb-RUNX1 inh	Integrin act MD
Cc1cc(OCCCCNC(C)C)cc(C(C)C)c1	-69.0*	2.9%	-12.8	-15.7%	3.4%	-54.7%
CCC1C(=O)C(C)(C)C(=O)OC1c1ccc([N+](=O)[O-])cc1 (stereo not drawn)	-27.9	?	-5.9	-12.2%	.	-21.0%
CCOC(=O)OCC1C=C[C@H](c2cc(-c3ccccc3)ccc2O)C(c2ccc(C(C)=O)cc2)O1 (stereo partly drawn)	.	.	.	.	0.5%[13.1 µM]	.
Cc1ccc(CC(=O)NC2CCN(Cc3ccccc3)CC2)cc1	-55.1*	-1.0%	-9.6	-26.5%	.	26.7%
CCc1nc2ccc(C(=O)NC3CCN(Cc4ccccc4)CC3)cn2c1N(C)Cc1cc2ccccc2s1	-67.7*	.	-9.7	-11.8%	.	.
CC(=O)CC1(O)C(=O)N(CN2CCN(c3ccccc3)CC2)c2ccccc21 (stereo not drawn)	-58.1*	-1.7%	-23.5	-23.1%	8.3%	-6.7%
CN(C(=O)CSc1nnc(Cc2cccs2)n1C1CC1)C1CCS(=O)(=O)C1 (stereo not drawn)	2.0	.	2.7	i	.	2.7%
CCN(CC)S(=O)(=O)c1cccc(S(=O)(=O)c2cccc(S(=O)(=O)N(CC)CC)c2)c1	12.3	0.0%	36.2*	i	14.2%	-50.2%
CCOC(=O)c1cnc2c(ccc3ccccc32)c1Nc1cccc(C(F)(F)F)c1	.	.	-3.3	i	.	.
Cc1[nH]c2ccccc2c(=O)c1CN(C)Cc1ccccc1	-63.1*	?	-3.1	-16.9%	6.6%	-0.9%
O=C(Nc1ccc(Cl)cc1)N(CCCN1CCOCC1)Cc1cccs1	-10.4	-11.7%	-10.7	i	-5.5%	-5.4%
COc1c(C)c2c(c(O)c1C/C=C(\C)CCC(=O)OCCN1CCOCC1)C(=O)OC2	.	.	-11.1	.	.	.
CCOC(=O)CN1C(C(=O)c2ccccc2)=C(OC(=O)c2ccccc2)c2ccccc2S1(=O)=O	.	.	49.5*	-14.2%	.	.
COc1ccc(-c2[nH]ncc2CN2CCC(O)(c3ccc(Cl)cc3)CC2)cc1	?	2.1%	-13.0	-5.3%	9.3%	-51.5%
O=S(=O)(N(Cc1ccccc1)[C@@H](CO)Cc1ccccc1)N(Cc1ccccc1)[C@@H](CO)Cc1ccccc1	75.4	.	84.5*	-4.8%	.	24.9%
O=C(Nc1ccccc1O)c1cccc(S(=O)(=O)N2CCOCC2)c1	-2.6	-1.2%	1.3	i	-4.8%	1.7%
CC1CCN(CCCNC(=O)c2n[nH]c(=O)c3ccccc23)CC1	-61.8*	-2.7%	0.5	i	-3.3%	-5.5%
Cc1ccccc1NC(=O)CCSc1nnnn1-c1ccccc1	-23.2	-14.4%	31.1*	?	-4.3%	1.6%
O=C(O)c1ccc2nc(-c3cc4cc(Cl)ccc4oc3=O)[nH]c2c1	.	.	1.4	i	.	.
COc1ccc2cc(C3c4cc(OC)c(OC)cc4CCN3C(=O)c3ccco3)c(=O)[nH]c2c1 (stereo not drawn)	-12.3	0.7%	4.4	?	.	3.9%
O=C(Nc1cc(Br)c(O)c(Br)c1)c1cccc(NC(=O)c2ccco2)c1	12.7	-9.3%	1.3	i	.	-7.5%

Screening results: PubChem, National Center for Advancing Translational Sciences (NCATS)
